Experimental findings from PubChem BioAssay AID463173 (ICCB-Longwood Screening Facility, Harvard Medical School, 2010) are described below.

Screen size: about 52,000 compounds; about 1,700 (3.3%) were called active. The list comes from a sample in which actives are over-represented; it also holds similar structures and randomly drawn compounds. Values without a mark were called inactive. No stated cut-off is given here; in the data, active means survival mostly below about 52% (no sharp cut-off); inactive means mostly above about 56%.

The subject of this assay is Wild type. Put plainly: S. aureus survival, RN4220 and DeltatarO strains – OD600, teichoic acid synthesis inhibitors, primary screen (AID 463173). The conditions noted are these: S. aureus RN4220 wild type/DeltatarO growth, OD600, 18 h, stronger effect = lower value, screened at 18.75 µg/mL (by protocol).
Regarding `Cc1cc(C)n(CCc2nc3c4ccccc4nc(SCc4ccc(F)cc4)n3n2)n1`, the survival was 85%.

With `CCOc1ccccc1CNC(=O)CN1C(=O)CCn2nc(-c3cn(C)c4ccccc34)cc21`, the survival was 87%.

Take `Cc1cccc(-n2cnc3cc(C(=O)NC4CCCCCC4)ccc32)c1`: the survival is 124%.

For the compound `O=C1N(Cc2ccccc2)c2ccc(Cl)cc2C1(O)c1c[nH]c2ccccc12` (stereo not drawn), the survival is 53%.

Take `Cc1oc2ncn(CC(C)C)c(=O)c2c1C(=O)NCCCN(C)Cc1ccccc1`: the survival was 76%.

With `O=C(c1cc2c(Cl)nc3ccccc3c2s1)N1CCCCC1`, the survival is 58%.

Take `COc1ccc2c(Sc3ccc(Cl)cc3)c(C(=O)N3CCCCC3)[nH]c2c1`: the survival was 33%.

Turning to `NC(=O)/C=C/C(=O)Nc1ccc2c(c1)OCO2`, the survival was 89%.

For `CCC1CN(C(=O)C2CCN(S(=O)(=O)c3c(C)noc3/C=C/c3ccccc3F)CC2)c2cc(Cl)ccc2O1` (stereo not drawn), the survival is 71%.

Take `COc1ccc(Nc2ncnc3c2cnn3-c2ccc(C)cc2)cc1Cl`: the survival is 133%.

With `O=C(CC1(O)C(=O)N(CCc2ccccc2)c2ccc(Br)cc21)c1ccccc1` (stereo not drawn), the survival is 15%.

As for `Cc1cccn2c(=O)c3cc(C(=O)NCC(C)C)sc3nc12`, the survival was 80%.

For the compound `CC(=O)c1ccc(NS(=O)(=O)c2ccc3[nH]c4c(c3c2)CCCC4)cc1`, the survival is 84%.

For the compound `COc1cc2c(c(OC)c1)C(c1cccc(F)c1F)CC(=O)N2` (stereo not drawn), the survival was 82%.

Take `O=C(NCCCc1nc2ccccc2n1Cc1ccccc1F)c1ccco1`: the survival is 92%.

Turning to `Cc1ncc(CO)c2c1Oc1nc(-c3ccc(Cl)cc3)nc(SCC(=O)N3CCCCC3)c1C2`, the survival was 79%.

Take `CCc1ccccc1N1CC(c2nc3ccccc3n2CC(C)C)CC1=O` (stereo not drawn): the survival is 91%.

As for `Cc1ccc(CNC(=O)CSCc2nc(-c3cccc(C)c3)oc2C)cc1`, the survival was -1% (active).

As to `CC(=O)c1cccc(NC(=O)[C@H](Cc2ccccc2)N2Cc3ccccc3C2=O)c1`, the survival was 81%.

With `CCN(CC)C(=O)Cn1c(=O)nc(-c2ccccc2F)c2cc(Cl)ccc21`, the survival was 73%.

For the compound `CCCSCCCNC(=O)c1ccc2c(c1)sc1nc(-c3ccc(OCC)cc3)cn12`, the survival was 85%.

`O=C(NCCc1nc2ccccc2n1CCOc1ccc(Cl)cc1)C1CCCCC1`: the survival is 20%.

Regarding `COc1cccc(NCc2nnc3n2CCCCC3)c1`, the survival is 83%.

Regarding `Cc1[nH]c2ccc(Cl)cc2c(=O)c1CN1CCN(C)CC1`, the survival was 109%.

Turning to `N#C/C(=C\c1cn(CC(=O)N2CCCC2)c2ccccc12)C(=O)NC1CC1`, the survival was 103%.

As to `COC(=O)c1ccc([C@H]2Nc3ccc(S(=O)(=O)Nc4cccc(C)c4)cc3[C@H]3C=CC[C@H]32)cc1`, the survival is 68%.

For `CCN(CC)C(=O)Cn1c(=O)sc2ccccc21`, the survival is 105%.

For `NC(=S)N/N=C/c1ccc(Sc2cccc3cccnc23)o1`, the survival was 115%.

Consider `NC(=Nc1ccccc1)SC1CC(=O)N(c2ccccc2)C1=O` (stereo not drawn), for which the survival is 113%.

Consider `CC(=O)c1ccc(NC(=O)CC2Nc3cc(C)c(C)cc3NC2=O)cc1` (stereo not drawn), for which the survival is 78%.

Take `COc1cc(NC(=O)c2nc3ccccc3nc2N2CCCCC2)cc(OC)c1OC`: the survival was 82%.

`Cc1ccc(NC(=O)CN2C(=O)CSc3ccc(S(=O)(=O)N4CCCC4)cc32)cc1F`: the survival was 99%.

For `Cc1ccc(CNC(=O)c2ccccc2NC(=O)c2nsc3ccccc23)cc1`, the survival was 75%.

On to `COc1cccc(-n2c(SCC(=O)N3CCCCC3)nc3c([nH]c4ccccc43)c2=O)c1`, for which the survival is -3% (active).

`COc1ccccc1CNC(=O)C1CCCN(S(=O)(=O)c2ccc3c(c2)oc(=O)n3C)C1` (stereo not drawn): the survival was 92%.

In the case of `COCCCNC(=O)CSc1nc2c(sc3ccccc32)c(=O)n1CCc1ccc(OC)c(OC)c1`, the survival was -6% (active).

In the case of `O=C(Cn1cnc2nc3c(cc2c1=O)CCCC3)N1CCN(c2ccccc2)CC1`, the survival is 69%.

Turning to `COc1ccc(-c2cc(C(=O)Nc3c(C)n(C)n(-c4ccccc4)c3=O)no2)cc1`, the survival is 73%.

As to `Cc1cc2c(cc1S(=O)(=O)CCC(=O)N1CCCCC1C)OCC(=O)N2` (stereo not drawn), the survival was 85%.

Consider `COc1ccc2c(c1)cc1c(=O)n(CC(=O)NCCc3ccccc3)nc(C)n12`, for which the survival is 81%.

Regarding `Cc1ccc(Nc2c3c(nc4ccccc24)CCC3)cc1F`, the survival is 2% (active).

Turning to `Cc1nc(SCC(=O)Nc2nsc(-c3ccc(C(C)(C)C)cc3)n2)c2c3c(sc2n1)CCCC3`, the survival was 92%.

As for `CCOC(=O)c1ccccc1NS(=O)(=O)c1c(-c2ccc(C)cc2)csc1C(=O)OC`, the survival is 134%.

With `COc1c(Cl)cc(Cl)cc1C(=O)Nc1cccc(-c2nc3ccccc3o2)c1C`, the survival is 125%.

For the compound `CCOc1ccc(NC(=O)CSc2nnc3scc(-c4ccccc4)n23)cc1`, the survival was 48%.

Take `CCc1nnc(SC(CC)C(=O)NCCOC)c2cc3occc3n12` (stereo not drawn): the survival was 105%.

Regarding `CCCc1cc(=O)oc2cc(C)c3c(-c4ccccc4)c(C)oc3c12`, the survival is 0% (active).

`CCOC(=O)CNC(=O)c1cc2c(=O)oc3ccccc3c2s1`: the survival was 146%.

As to `CC(C)Oc1ccc(CNS(=O)(=O)c2cnc(N)nc2)cc1`, the survival was 111%.

In the case of `Cc1ccc(Sc2c(C)nn(C(C)(C)C)c2OC(=O)CC(C)C)cc1`, the survival was -8% (active).

Regarding `Cc1nc(SCC(=O)OC(C)(C)C)c2c3c(sc2n1)CCCC3`, the survival is 15% (active).

In the case of `Cc1cccc(N2CCN(CCNC(=O)Nc3ccc(Cl)cc3)CC2)c1C`, the survival is 87%.

Regarding `C#CCNc1nc(CC(C)C)nc2c1nnn2Cc1ccccc1`, the survival is 101%.

For `Cc1cc(N2CCCC(O)C2)n2nc(C)c(-c3ccc(F)cc3)c2n1` (stereo not drawn), the survival was 120%.

In the case of `O=C1CC(c2ccc3c(c2)OCO3)CC2=C1C(c1ccncc1)Nc1ccccc1N2` (stereo not drawn), the survival was 81%.

For the compound `CCc1cccc(-n2c(C)nc3c(cnn3-c3ccc(C)c(C)c3)c2=O)c1`, the survival is 2% (active).

As for `Cc1ccc(-c2cn3c(n2)sc2cc(C(=O)NCCCN4CCCCC4)ccc23)cc1`, the survival was -1% (active).

For `CCC(Sc1nc2ccncc2[nH]1)C(=O)Nc1cc(Cl)ccc1C` (stereo not drawn), the survival is 126%.

Turning to `COC(=O)c1ccccc1NC(=O)C1=C(C)C(=O)OC12CCC(C)CC2` (stereo not drawn), the survival was -6% (active).

On to `Cc1[nH]c2ccccc2c1C1(O)C(=O)N(Cc2ccccc2)c2ccc(Cl)cc21` (stereo not drawn), for which the survival is 28%.

Regarding `Cc1ccc(NC(=O)Cn2nc(C)n3cccc3c2=O)c(C)c1`, the survival was 95%.

In the case of `CCc1ccc2nc(N(CCN(CC)CC)C(=O)c3ccco3)sc2c1`, the survival is 53%.

For `Cc1ccc(CNC(=O)c2cc3ccc4cccnc4c3[nH]2)cc1`, the survival was 0% (active).

Consider `CCN(CC)S(=O)(=O)c1ccc2c(c1)N(CC(=O)Nc1ccc(F)cc1F)C(=O)C1CCCN21` (stereo not drawn), for which the survival is 64%.

As for `CCN(CC)c1ncnc2c1cnn2-c1cc(Cl)ccc1C`, the survival was -6% (active).

Take `COc1cccc(C(=O)c2cn(CC(=O)NCCc3ccccc3)c3nc(C)ccc3c2=O)c1`: the survival was 64%.

For the compound `Cc1ccc(CCNC(=O)C2CCCN(Cc3nc(-c4cccc(Cl)c4)oc3C)C2)cc1` (stereo not drawn), the survival is 9% (active).

In the case of `Cc1ccc(CNC(=O)CCSCc2ccccc2F)cc1`, the survival is 74%.

Regarding `Cc1ccc(Nc2c(-c3ccccn3)nc3ccc(Br)cn23)cc1`, the survival is 60%.

For the compound `Cc1ccc(C(=O)c2c(N)c(C(=O)Nc3ccccc3Cl)c3ccccn23)cc1`, the survival is 96%.

For `COc1ccc(C(=O)N2CCN(C(=O)COc3ccccc3)CC2)cc1OC`, the survival was 79%.

Regarding `Oc1c(C(c2ccccc2)N2CCC3(CC2)OCCO3)sc2nc(-c3ccco3)nn12` (stereo not drawn), the survival was 73%.

Take `CCCN(C(=O)Cn1c(=O)oc2cc(Cl)ccc21)c1ccc(C(C)C)cc1`: the survival is 8% (active).

In the case of `COc1ccccc1CNC(=O)c1cccn1-c1nnc(N2CCCC2)s1`, the survival is 81%.

Regarding `Cc1ccc(NC(=O)CN2C(=O)C(C)(C)c3cc(S(=O)(=O)N4CCCCC4)ccc32)c(Br)c1`, the survival was 63%.

Take `O=C(Nc1c(Cl)cccc1Cl)c1cc(-c2cccc(O)c2)on1`: the survival was 5% (active).

Take `COc1ccc(N=Nc2c(N)n[nH]c2N)cc1`: the survival is 2% (active).

As to `COc1cc(OC)cc(C(=O)Nc2cc(-c3nc4ccccc4s3)ccc2OC)c1`, the survival was 67%.

For the compound `CCOc1ccc(CNC(=O)C2CCN(Cc3cc4ccccc4n3Cc3ccccc3C)CC2)cc1`, the survival was 60%.

For `COC(=O)c1c(NC(=O)CS(=O)(=O)c2ccc(C)cc2)sc2c1CCCCC2`, the survival was 67%.

`COc1ccc(-c2cc(C)no2)cc1S(=O)(=O)N1CC(C)Oc2ccccc21` (stereo not drawn): the survival was -6% (active).

For `CCc1ccccc1N1CC(c2nc3ccccc3n2CCC2CCCCC2)CC1=O` (stereo not drawn), the survival is 25% (active).

With `CN1CCN(c2ncc3c(n2)CCN(Cc2cc(Br)cs2)C3)CC1`, the survival was 129%.

Consider `Cc1ccc(CNC(=O)c2cc3c(=O)oc4ccc(C)cc4c3s2)cc1`, for which the survival is 88%.

`COc1ccccc1C(=O)Nc1ccccc1C(=O)OCc1cc(=O)n2c(C)csc2n1`: the survival is 131%.

`Cc1ccccc1OCCCCn1c(CCNC(=O)C(C)(C)C)nc2ccccc21`: the survival is 65%.

On to `CCOC(=O)c1ccccc1NC(=O)Cn1c(=O)n(Cc2ccccc2)c(=O)c2c(C)c(C)sc21`, for which the survival was 90%.

Consider `CCCN1Cc2cccc(C(=O)Nc3ccc(C(C)=O)cc3)c2C1=O`, for which the survival is 89%.

Turning to `CCc1ccc(CNC(=O)c2cc3c(=O)n(Cc4cccs4)ccc3nc2C)cc1`, the survival is 0% (active).

As to `O=C(NCCC1=CCCCC1)c1ccc2c(c1)N(Cc1ccc(Cl)cc1)C(=O)c1ccccc1S2(=O)=O`, the survival is 104%.

On to `CCOC(=O)N1CCc2c(sc(NCc3sccc3C)c2C(=O)Nc2cc(OC)ccc2OC)C1`, for which the survival was 65%.

For `COc1ccc(N2CCN(C(=O)c3cccc(NC(=O)c4nsc5ccccc45)c3)CC2)cc1`, the survival was 131%.

Consider `CCOC(=O)c1ccc(NC(=O)Cn2cc(C(=O)c3ccc(CC)cc3)c(=O)c3ccc(C)nc32)cc1`, for which the survival was 143%.
